PubChem BioAssay (NCATS)
Several values for one entry are separate records, joined by “and”; a condition that tells them apart may be missing. Identical values can stand only once. Inconclusive results are not listed. Activity calls are given as the source filed them. Calls follow the shape of the dose curve; as a rule, active = well fitted curve in the direction sought with a large enough effect; inconclusive = small, poorly fitted or top-dose-only effect, or another doubt; inactive = no such curve, though single readings can be large; an effect the other way counts as inactive or inconclusive. Numbered stars: 1 amine (or outer) side, 2 acyl side, 3 side chain; on linkers, the order of the positions; unused ones are H or OH. Square brackets hold non-standard residues; d marks the D form. Peptide text beside a SMILES is read from it. X5 = O=C([C@@H](CC(O)CCl)O[*:1])[*:2]; aIle = CC[C@@H](C)[C@H](N)C(=O)O; NMeV = CN[C@H](C(=O)O)C(C)C; NMeA = CN[C@@H](C)C(=O)O; βAla = NCCC(=O)O

Assays:
[1] = molecular target: Cellular tumor antigen p53 (Homo sapiens) (UniProt P04637); experiment: Primary qHTS for small molecule compounds that upregulate eGFP-tagged delta133p53alpha (in N-terminal) cells. (AID 2060322); conditions: NCI-H358 eGFP-delta133p53alpha fluorescence, 24 h; activation: hits give high values;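 also: cells pre-induced with doxycycline then dosed without doxycycline; series mostly up to about 56 µM; 0% = DMSO vehicle and 100% = reference activator; nearly all actives have a fitted effect of over 75% in size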
Sequence of Cellular tumor antigen p53 (Homo sapiens) (P04637 whole entry, looked up): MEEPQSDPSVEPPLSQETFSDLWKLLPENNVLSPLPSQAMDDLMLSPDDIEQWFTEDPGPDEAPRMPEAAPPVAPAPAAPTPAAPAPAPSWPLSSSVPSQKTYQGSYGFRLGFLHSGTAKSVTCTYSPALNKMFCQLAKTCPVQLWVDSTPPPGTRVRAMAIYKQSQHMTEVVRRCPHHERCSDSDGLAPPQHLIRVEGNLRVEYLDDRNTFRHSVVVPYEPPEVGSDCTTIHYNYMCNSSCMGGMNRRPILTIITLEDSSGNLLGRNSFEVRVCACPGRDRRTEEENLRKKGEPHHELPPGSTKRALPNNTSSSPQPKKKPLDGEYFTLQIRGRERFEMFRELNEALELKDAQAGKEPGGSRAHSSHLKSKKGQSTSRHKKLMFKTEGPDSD
How it was run: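 NCI-H358 cells pre-induced 24 h with 10 ng/ml doxycycline for eGFP-delta133p53alpha, plated dox-free and exposed 24 h at 37C to titrated compounds. Fixed, Hoechst-stained; gated GFP peak intensity by laser scanning cytometry, normalized to DMSO (0%) and 57.5 uM 5-azacytidine (100%).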

[2] = molecular target: Aldehyde dehydrogenase, mitochondrial (Homo sapiens) (UniProt P05091); experiment: qHTS for Inhibitors of the Aldehyde Dehydrogenase Family (ALDH2) Primary screen (AID 2061308);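 also: plate controls were vehicle for no effect and reference inhibitor for full effect; nearly all actives have a fitted effect of over 55% in size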
[3] = molecular target: Retinaldehyde dehydrogenase 3 (Homo sapiens) (UniProt P47895); experiment: qHTS for Inhibitors of the Aldehyde Dehydrogenase Family (ALDH1A3) Validation screen (AID 2061312); also: % is scaled to controls: 0 for no effect and ±100 for the full control effect; nearly all actives have a fitted effect of over 45% in size
[4] = molecular target: Retinaldehyde dehydrogenase 3 (Homo sapiens) (UniProt P47895); experiment: qHTS for Inhibitors of the Aldehyde Dehydrogenase Family (ALDH1A3) Primary screen (AID 2061315);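 also: plate controls were DMSO vehicle for no effect and reference inhibitor for full effect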
[5] = BET inhibitor-based combinations targeting novel dependencies in MECOM-rearranged (r) AML: MV-4-11 cell line (AID 2202233); also: nearly all actives have a fitted effect of over 45% in size; also: potency is read from the fitted curve at half-maximal effect
How it was run: (§1)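 Each compound is tested in an 11-point concentration series against 500 seeded cells/well for 48 hr. The luminescent viability signal is normalized to DMSO and blank wells, then reduced to AUC and a cell-line-centred Z-AUC.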

[6] = BET inhibitor-based combinations targeting novel dependencies in MECOM-rearranged (r) AML: UCSD-AML1 cell line (AID 2202235); also: nearly all actives have a fitted effect of over 40% in size; also: potency is read from the fitted curve at half-maximal effect
How it was run: as §1

[7] = BET inhibitor-based combinations targeting novel dependencies in MECOM-rearranged (r) AML: SET-2 cell line (AID 2202231); conditions: SET-2 AML cells viability, CellTiter-Glo luminescence, 48 h; viability: hits give low values, series mostly up to about 46 µM;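 also: plate controls were DMSO treated cells for no effect and wells without cells for full effect; nearly all actives have a fitted effect of over 35% in size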
How it was run: (§2)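 A 48 hr incubation preceded viability reading by CellTiter-Glo, with 15 min room-temperature development. Dose series had 11 points; normalization used DMSO and empty wells; AUC was computed and mean-centered per line as Z-AUC.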

[8] = BET inhibitor-based combinations targeting novel dependencies in MECOM-rearranged (r) AML: OCI-AML3 cell line (AID 2202232); conditions: Potency: OCI-AML3 viability; also: nearly all actives have a fitted effect of over 35% in size; also: potency is read from the fitted curve at half-maximal effect
How it was run: as §2

[9] = BET inhibitor-based combinations targeting novel dependencies in MECOM-rearranged (r) AML: HNT-34 cell line (AID 2202234); also: nearly all actives have a fitted effect of over 35% in size; also: potency is read from the fitted curve at half-maximal effect
How it was run: as §1

[10] = BET inhibitor-based combinations targeting novel dependencies in MECOM-rearranged (r) AML: AML-194 cell line (AID 2202237; also: nearly all actives have a fitted effect of over 40% in size; also: potency is read from the fitted curve at half-maximal effect)
How it was run: as §2

[11] = BET inhibitor-based combinations targeting novel dependencies in MECOM-rearranged (r) AML: AML-191 cell line (AID 2202236; also: nearly all actives have a fitted effect of over 35% in size; also: potency is read from the fitted curve at half-maximal effect)
How it was run: as §2

Cc1c(C(=O)Nc2cccc(C(F)(F)F)c2)cc(-c2ccccc2)n1CCCN1CCOCC1
inactive: activation [1] -17.9% and -8.11% | Potency [2] | Potency [3] | Potency [4] | Potency [6]
active: Potency [5] 20.9 µM

CC[C@@H](C)[C@@H]1NC(=O)[C@@H]2CCCN2C(=O)[C@@H](CC(O)CCl)OC(=O)CCNC(=O)[C@H](C)N(C)C(=O)[C@H](C(C)C)N(C)C1=O (stereo not given in full) (cyclo([NMeA][βAla][X5]P[aIle][NMeV]))
inactive: activation [1] -10.7% | Potency [2] | Potency [4]

CCOc1ccc(Oc2ccc(OCc3cc(F)ccc3F)cc2)c(N)c1
inactive: activation [1] 3.57% | Potency [2] | Potency [4]

CCOC(=O)c1ncn2c1CN(C)C(=O)c1c(I)cccc1-2
inactive: activation [1] 7.67% | Potency [2] | Potency [4]

Cc1ccccc1-n1c(Cn2ncc3c(N)ncnc32)nc2cccc(C)c2c1=O
inactive: activation [1] 66.5% and 6.21% | Potency [2] | Potency [3] | Potency [4] | viability [7] 112% | Potency [8] | Potency [9] | Potency [6] | Potency [10]

CCCN(CCC)CCc1ccc(OC)c(OCCc2ccccc2)c1
inactive: activation [1] -1% | Potency [2] | Potency [4]

CC1=C2C[C@H]3[C@@H](CC=C4C[C@@H](O)CC[C@@]43C)[C@@H]2CC[C@]12O[C@@H]1C[C@H](C)CN[C@H]1[C@H]2C
inactive: activation [1] 2.39% | Potency [2] | Potency [3] | Potency [4] | Potency [8] | Potency [5] | Potency [9] | Potency [11] | Potency [10]

O=C(O)C(=O)c1cn(Cc2ccccc2)c2ccc(-c3ccc(OC(F)(F)F)cc3)cc12
inactive: activation [1] -6.9% and -6.21% | Potency [2] | Potency [3] | Potency [4] | viability [7] 98.6% | Potency [9] | Potency [11] | Potency [10]

C=CC(C)(O)CC/C=C(\C)C(=O)O[C@H]1[C@H](O)[C@@H](CO)O[C@@H](OC(=O)[C@]23CCC(C)(C)CC2C2=CCC4[C@@]5(C)CC[C@H](O[C@@H]6O[C@H](CO[C@@H]7OC[C@H](O)[C@H](O)[C@H]7O[C@@H]7OC[C@@H](O)[C@H](O)[C@H]7O)[C@@H](O)[C@H](O)[C@H]6O)C(C)(C)C5CC[C@@]4(C)[C@]2(C)CC3)[C@@H]1OC1OC(C)C(O[C@@H]2OC[C@@H](O)[C@H](O[C@@H]3OC[C@@H](O)[C@H](O)[C@H]3O)[C@H]2O)C(O)C1O (stereo not given in full)
inactive: activation [1] -6.87% | activity change, negative = inhibition [2] 12% [at 11.2 µM] | activity change, negative = inhibition [4] 3.26% [at 11.2 µM]

CN1C2CCC1CC(OC(=O)N1Cc3ccccc3NC1=O)C2 (stereo not given)
inactive: activation [1] 1.43% | Potency [2] | Potency [3] | Potency [4]

CCOc1ccccc1-n1c(C(C)N2CCN(C(=O)COc3ccc(Cl)cc3)CC2)nc2ccccc2c1=O (stereo not given)
inactive: activation [1] 0.955% | Potency [2] | Potency [3] | Potency [4]
active: Potency [9] 3.32 µM | Potency [11] 2.63 µM | Potency [10] 4.68 µM

C[C@@H]1CN(Cc2ccc(F)cc2)CCN1C(=O)COc1ccc(Cl)cc1NC(N)=O
inactive: activation [1] 1.91% | Potency [2] | Potency [3] | Potency [4] | Potency [6]
active: Potency [5] 14.8 µM | Potency [11] 7.42 µM

CN1C(=O)c2ccccc2NC(=O)[C@]12O[C@@H]2c1ccccc1
inactive: activation [1] -0.763% | Potency [2] | Potency [4]

CN(C)c1cc2c(cc1Sc1nc3c(N)nccc3n1CCNCC(C)(C)C)OCO2
active: Potency [8] 1.18 µM | Potency [5] 0.662 µM | Potency [6] 1.32 µM
inactive: activation [1] 5.25% | Potency [2] | Potency [3] | Potency [4]
